In PubChem BioAssay AID1671202 (University of Kansas High Throughput Screening Laboratory, 2021):
“And” between values parts separate entries of the source, which are not always exact repeats. Equal entries are not always repeated. Hit rate of the full screen: of about 190,000 compounds, about 6,900 (3.6%) were called active. The sample holds actives, similar compounds and a random draw of the others, so the mix is not that of the screen. Values without a mark were called inactive. Rule as the data show it: active = inhibition above about 50%; inactive = the rest.

These compounds were tested against Huntingtin (Homo sapiens) (UniProt P42858) (assay: mutant huntingtin-calmodulin interaction inhibitors – biochemical, AlphaScreen, primary screen (AID 1671202;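 also: 0% = both proteins with DMSO and 100% = one protein alone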)). Conditions: AlphaScreen His-mHTT/GST-CaM binding, luminescence; at 15 µM, stronger effect = higher value.
Huntingtin (Homo sapiens), sequence (P42858 whole entry, looked up, stated change not applied): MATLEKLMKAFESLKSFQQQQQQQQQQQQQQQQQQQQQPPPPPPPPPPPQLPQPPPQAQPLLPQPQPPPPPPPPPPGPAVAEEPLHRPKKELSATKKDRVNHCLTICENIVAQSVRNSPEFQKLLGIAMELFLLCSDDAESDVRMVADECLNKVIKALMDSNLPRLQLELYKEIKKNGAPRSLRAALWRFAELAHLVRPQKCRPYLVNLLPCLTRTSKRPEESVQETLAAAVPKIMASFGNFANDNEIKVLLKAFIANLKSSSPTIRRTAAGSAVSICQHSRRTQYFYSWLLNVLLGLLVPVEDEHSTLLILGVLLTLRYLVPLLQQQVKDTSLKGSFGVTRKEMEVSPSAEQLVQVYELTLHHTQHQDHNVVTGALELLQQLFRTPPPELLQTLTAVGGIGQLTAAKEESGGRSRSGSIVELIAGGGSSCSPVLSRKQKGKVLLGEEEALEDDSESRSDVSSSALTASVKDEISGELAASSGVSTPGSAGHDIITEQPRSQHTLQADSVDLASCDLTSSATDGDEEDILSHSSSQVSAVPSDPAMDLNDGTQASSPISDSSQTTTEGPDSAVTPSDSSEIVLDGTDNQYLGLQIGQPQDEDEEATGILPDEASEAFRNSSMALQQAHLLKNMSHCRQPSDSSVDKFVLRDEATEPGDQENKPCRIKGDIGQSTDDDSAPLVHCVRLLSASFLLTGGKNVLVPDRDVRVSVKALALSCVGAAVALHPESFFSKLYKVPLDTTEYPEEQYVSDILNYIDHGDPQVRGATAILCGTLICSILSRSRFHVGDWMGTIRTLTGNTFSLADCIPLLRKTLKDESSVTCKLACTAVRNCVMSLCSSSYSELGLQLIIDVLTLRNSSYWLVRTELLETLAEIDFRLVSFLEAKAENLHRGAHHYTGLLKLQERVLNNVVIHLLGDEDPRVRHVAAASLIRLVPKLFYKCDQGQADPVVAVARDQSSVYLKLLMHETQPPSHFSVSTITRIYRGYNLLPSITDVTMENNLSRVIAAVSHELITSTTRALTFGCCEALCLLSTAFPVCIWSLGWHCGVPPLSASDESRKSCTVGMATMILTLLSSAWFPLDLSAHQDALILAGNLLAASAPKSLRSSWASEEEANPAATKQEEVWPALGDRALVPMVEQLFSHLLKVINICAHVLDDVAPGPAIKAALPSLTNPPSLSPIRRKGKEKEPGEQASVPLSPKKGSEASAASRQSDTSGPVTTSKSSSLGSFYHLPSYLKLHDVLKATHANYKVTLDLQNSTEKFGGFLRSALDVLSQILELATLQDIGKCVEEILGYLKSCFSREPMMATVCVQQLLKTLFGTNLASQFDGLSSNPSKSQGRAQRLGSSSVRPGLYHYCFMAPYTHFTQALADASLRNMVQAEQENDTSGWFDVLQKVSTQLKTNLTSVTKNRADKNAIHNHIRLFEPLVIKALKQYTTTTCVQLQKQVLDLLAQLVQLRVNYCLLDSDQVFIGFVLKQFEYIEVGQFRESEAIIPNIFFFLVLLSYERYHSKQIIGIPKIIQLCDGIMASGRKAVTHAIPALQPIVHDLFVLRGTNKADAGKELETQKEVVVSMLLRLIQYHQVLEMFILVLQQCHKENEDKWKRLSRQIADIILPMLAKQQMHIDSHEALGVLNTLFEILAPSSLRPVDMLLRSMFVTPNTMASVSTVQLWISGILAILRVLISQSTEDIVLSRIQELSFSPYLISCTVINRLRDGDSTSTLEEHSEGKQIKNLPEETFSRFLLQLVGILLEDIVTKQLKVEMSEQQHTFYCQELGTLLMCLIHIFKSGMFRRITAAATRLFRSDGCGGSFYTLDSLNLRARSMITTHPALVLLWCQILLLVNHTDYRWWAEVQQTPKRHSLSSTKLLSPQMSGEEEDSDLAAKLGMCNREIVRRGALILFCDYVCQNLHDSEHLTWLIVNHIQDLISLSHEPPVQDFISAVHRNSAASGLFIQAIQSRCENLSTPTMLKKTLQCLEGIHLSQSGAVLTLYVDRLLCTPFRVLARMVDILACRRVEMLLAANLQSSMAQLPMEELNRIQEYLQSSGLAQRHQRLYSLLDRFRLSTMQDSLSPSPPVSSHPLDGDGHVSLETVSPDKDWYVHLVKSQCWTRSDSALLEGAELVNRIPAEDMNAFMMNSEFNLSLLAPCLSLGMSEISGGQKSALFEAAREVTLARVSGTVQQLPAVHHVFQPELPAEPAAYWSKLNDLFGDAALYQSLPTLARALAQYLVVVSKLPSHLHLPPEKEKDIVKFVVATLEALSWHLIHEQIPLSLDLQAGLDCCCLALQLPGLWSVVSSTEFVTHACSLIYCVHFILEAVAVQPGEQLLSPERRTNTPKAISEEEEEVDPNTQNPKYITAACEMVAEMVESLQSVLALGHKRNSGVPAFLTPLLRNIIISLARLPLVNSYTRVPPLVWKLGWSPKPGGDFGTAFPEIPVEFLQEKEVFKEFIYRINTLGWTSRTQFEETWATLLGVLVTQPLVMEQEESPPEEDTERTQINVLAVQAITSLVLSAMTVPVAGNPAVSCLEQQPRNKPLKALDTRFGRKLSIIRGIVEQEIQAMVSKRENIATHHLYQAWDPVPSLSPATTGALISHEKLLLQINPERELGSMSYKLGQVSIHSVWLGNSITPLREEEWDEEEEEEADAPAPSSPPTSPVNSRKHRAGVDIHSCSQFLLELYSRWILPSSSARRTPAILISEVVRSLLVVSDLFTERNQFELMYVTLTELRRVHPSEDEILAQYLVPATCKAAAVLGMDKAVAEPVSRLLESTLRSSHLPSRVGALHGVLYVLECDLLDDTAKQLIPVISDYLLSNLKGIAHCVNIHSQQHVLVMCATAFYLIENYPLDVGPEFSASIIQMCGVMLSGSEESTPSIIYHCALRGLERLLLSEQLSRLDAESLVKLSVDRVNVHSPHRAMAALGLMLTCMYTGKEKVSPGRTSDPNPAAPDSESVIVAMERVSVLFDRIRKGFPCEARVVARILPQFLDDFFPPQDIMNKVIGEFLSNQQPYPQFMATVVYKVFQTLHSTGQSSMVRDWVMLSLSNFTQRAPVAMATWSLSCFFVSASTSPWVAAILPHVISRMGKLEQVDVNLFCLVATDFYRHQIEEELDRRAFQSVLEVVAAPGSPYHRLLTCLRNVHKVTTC
With Cc1cccc(-c2csc3c(=O)n(Cc4ccc(F)cc4)cnc23)c1 the inhibition was -29.4%. With O=C(Cc1csc(NC(=O)c2ncccn2)n1)Nc1cccc2nsnc12 the inhibition was 99.8% (active). For CC(C)(C)[C@H]1CCSC2=NCCC[C@]2(c2ccccc2)C1, the inhibition was 7%. For COc1ccccc1NC(=O)c1c(NCc2ccncc2)sc2c1CCCC2, the inhibition was 65% (active). For O=C(Cc1ccccc1)Nc1ccc(F)c(Cl)c1, the inhibition was -11.1%. With Cn1nc(C(=O)NCc2ccccc2)c2c1CCN(C(=O)c1cccc(F)c1)C2 the inhibition was 64.8% (active). Cc1cc(S(=O)(=O)NCc2cccnc2)c(Cl)cc1Cl was tested, and the inhibition was -3.6%. With CCN(CC)c1ccc(Nc2nc(-c3sc(C)nc3C)cs2)cc1 the inhibition was 96.7% (active). For Cc1ccc(OCC(O)CN2CCCC2)cc1C (configuration not stated), the inhibition was 1.8%. CN1CCN(c2nc3c(c(=O)[nH]c(=O)n3C)n2CC(=O)c2ccc(Cl)cc2)CC1 was tested, and the inhibition was -4%. O=C(c1cccc2c1CCN2C(=O)C1CC1)N1CCOCC1 was tested, and the inhibition was -4.9%. Work on COc1ccccc1C1=NN(C(=O)CN2CCCCC2)C(c2ccc(C)cc2)C1 (configuration not stated) yielded an inhibition of 8.3%. Compound CC(C)Oc1ccc(C(=O)N2CCN(Cc3nc(-c4ccco4)cs3)CC2)cc1 has an inhibition of 9.1%. With O=C1OC(c2cccc(F)c2)=N/C1=C\c1ccc(Br)cc1 the inhibition was -1%. COc1ccc(/C=C2\C(=O)Nc3ccc(F)cc32)cc1OC gave an inhibition of 40%. O=C(Nc1cccc(Cl)c1)Nc1c2c(nn1-c1ccccc1)CSC2 was tested, and the inhibition was 15.8%. CC(C)NC(=O)N1CCCC(c2cccc(C(=O)NCc3ccc(Cl)cc3)c2)C1 (configuration not stated) showed an inhibition of 2.21%. O=C(NCc1ccco1)C1CN(S(=O)(=O)c2cccs2)CC12CCCCC2 (configuration not stated) gave an inhibition of 2.15%. Cc1ccc(CNC(=O)C2(C)CCCN(C(=O)CC(C)C)C2)cc1 (configuration not stated) was tested, and the inhibition was -7.13%. CCNC(=O)c1csc(-c2cccc(OC)c2)n1 gave an inhibition of -7.8%. For COc1ccc(-c2noc(C3CCN(CC(=O)Nc4ccc(C)c(F)c4)CC3)n2)cc1, the inhibition was -6.73%. Compound O=C(Nc1cccc(NC(=O)c2ccccc2Cl)c1)c1ccccc1Cl has an inhibition of 1%. Work on Cc1ccc(-c2nc3s/c(=C\c4ccccc4)c(=O)n3n2)cc1 yielded an inhibition of 7%. Work on COc1cccc(C2CC(c3cccc(Cl)c3)n3nc(N)nc3N2)c1 (configuration not stated) yielded an inhibition of 30.3%. Compound O=C(O)c1ccccc1-c1ccccc1C(=O)Nc1cccc2cccnc12 has an inhibition of 8.7%. O=C(NCCc1ccccn1)C1CCN(c2nccn3nc(-c4ccc(F)cc4)cc23)CC1 showed an inhibition of 15%. COc1ccccc1C=C1Oc2cc(C)cc(O)c2C1=O gave an inhibition of -4.4%. Work on Cc1cccc(CSC2=NCCN2C(=O)Cc2ccc(F)cc2)c1 yielded an inhibition of -24%. In the case of CC1=C(C#N)C(=O)N(CC(C)O)C(=O)/C1=C\c1ccc(-c2cccc(Cl)c2Cl)o1 (configuration not stated), the inhibition is reported as 93% (active). O=C(Nc1ccc(NC(=O)c2ccc([N+](=O)[O-])cc2Cl)cc1)c1ccco1 was tested, and the inhibition was -2.2%. For COCC(=O)N1CCCN(c2nc3c(s2)c(C)nn3-c2ccc(C)cc2)CC1, the inhibition was 45.2%. Compound N#CC1=C(N)Oc2n[nH]c(C(F)(F)F)c2C1c1cccnc1 (configuration not stated) has an inhibition of -2%. COc1ccc(-c2cc3nc4c(c(=O)n3[nH]2)CN(C(=O)CSc2ccccc2)CC4)cc1 was tested, and the inhibition was 9.49%. O=C1CCCC2=C1C(c1cccc([N+](=O)[O-])c1)C1C(=O)c3ccccc3C1=N2 (configuration not stated) showed an inhibition of 10%. COc1ccc(C(=O)N2CCC(c3nc(C(=O)N4CCSCC4)c(C)o3)CC2)cc1F showed an inhibition of 5.94%. For O=C(CCCn1cccc1)Nc1nc(-c2ccco2)cs1, the inhibition was 28.4%. Compound Cc1csc(-c2ccc(CNC(=O)c3ccnn3C)cc2)n1 has an inhibition of -3.6%. COc1cccc(C=C2Oc3c(ccc(O)c3CN3CC4CC(C3)c3cccc(=O)n3C4)C2=O)c1 (configuration not stated) showed an inhibition of 32.3%. For Cc1ccccc1-c1noc(C2CCCN2C(=O)NCc2ccc(F)cc2)n1 (configuration not stated), the inhibition was 68.5% (active). With COc1nccnc1N1CCC(N(C)C(=O)c2ccoc2)C1 (configuration not stated) the inhibition was 1.67%. In the case of Cn1c(COc2ccc(Cl)cc2)nc2ccccc2c1=O, the inhibition is reported as 61.9% (active). For COc1ccc(CCNC(=O)COc2ccccc2Br)cc1OC, the inhibition was 1.8% and -8.4%. For CC(=O)Nc1ccc(S(=O)(=O)N2CCN(c3ccc(-c4ccccn4)nn3)CC2)cc1, the inhibition was 74.1% (active). COCCc1noc(COC2CCCN(C(=O)c3ccccn3)C2)n1 (configuration not stated) was tested, and the inhibition was -8.61%. Compound Cc1cc(C(=O)N2CCOCC2)c2cccc(-c3cccs3)c2n1 has an inhibition of -5.8%. In the case of COc1ccc(-c2c(C)c3ccc(OCCN4CCCCC4)cc3oc2=O)cc1OC, the inhibition is reported as -2.1%. In the case of COc1cc(/C=C2/SC(=O)NC2=O)cc(Br)c1O, the inhibition is reported as 7%. For Cc1ccsc1C1N(c2ccc(Cl)c(Cl)c2)C(=O)C2CCCN21 (configuration not stated), the inhibition was 96.1% (active). O=C1C2C(C(=O)N1c1ccccc1[N+](=O)[O-])C1C=CC2C12CC2 (configuration not stated) showed an inhibition of 3%. With Cc1c(C(=O)N2CCN(C)CC2)c(CC(C)C)nn1-c1ccc(Cl)c(Cl)c1 the inhibition was 94.8% (active). For CC(C)(C)NC(NC(=O)c1ccc(Br)cc1)C(Cl)(Cl)Cl (configuration not stated), the inhibition was -11%. For COc1ccc(CN2CCc3nc(Nc4ccccc4)ncc3C2)c(OC)c1OC, the inhibition was 47.4%. COc1ccc(N2C(=O)C3N=NN(Cc4c(F)cccc4Cl)C3C2=O)cc1 (configuration not stated) gave an inhibition of -2.2%. Compound CCc1ccc(NC(=O)CN2C(=O)C(c3ccccc3)=NC23CCCCC3)cc1 has an inhibition of -7.57%. Compound Cc1cc(C)cc(N2C(=O)C(N3C(=O)c4ccccc4C3=O)C2c2ccc(F)cc2)c1 (configuration not stated) has an inhibition of 3%. Cc1cc(C)c(NC(=O)CNC2CC(C)(C)NC(C)(C)C2)c(C)c1 was tested, and the inhibition was -6.9%. With COc1ccc(Cl)cc1C(=O)N1CCc2c(nc3cc[nH]n3c2=O)C1 the inhibition was 9.45%. For Cc1ccc(C(=O)N2CCC(n3cnnc3-c3ccccc3)C2)cn1 (configuration not stated), the inhibition was -1.7%. For CN1CCC2(CC1)N=C(c1ccc3c(c1)OCO3)CC(c1cc(Cl)ccc1O)N2 (configuration not stated), the inhibition was 16%. With O=c1[nH]c2ccc(S(=O)(=O)Nc3ccc(OC(F)(F)F)cc3)cc2o1 the inhibition was 0%. For COCCNC(=O)Nc1nc(-c2ccccn2)cs1, the inhibition was 95.6% (active). Work on Cc1cc(Nc2ccccc2)nc(N)n1 yielded an inhibition of 0.7%.
